Rows were chosen to be rich in hits. Some 4.1% of all compounds tested hit in one or more screens of this group.
hcDAF12 agonist – activates DAF-12 receptor from parasite H. contortus; activation, % at 6.8 µM; hit rate 1.4% among 370,000; HEK293 hcDAF-12 lit1-tk-luc reporter, luminescence; 0% DMSO, 100% Δ7-dafachronic acid;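 active means activation above the mean of all tested compounds plus 3 SD, cut at about 5.5% in these data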;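 further: 100% = response to 3 µM Δ7-dafachronic acid high control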
ssDAF-12 act – activators of S. stercoralis DAF-12 nuclear receptor; HEK293 ssDAF-12/GRIP1 lit1-tk-luc reporter, luminescence; % of 3 µM dafachronic acid response; activation, % at 6.8 µM; hit rate 1% among 370,000; AID 652126;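 active means activation above the mean over all tested compounds plus 3 SD, cut at about 0.9% in these data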;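 further: 0% = DMSO-only wells and 100% = 3 µM delta7-dafachronic acid wells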
DAX1 inh-1 – inhibitors of human orphan nuclear receptor DAX1 (NR0B1); HEK293 Gal4-DAX1 luciferase reporter, luminescence; inhibition, % at 6.75 µM; hit rate 0.99% among 340,000; AID 504766;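 active means inhibition above the mean over all tested compounds plus 3 SD, cut at about 4.2% in these data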;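 further: 0% = DAX1-transfected cells with DMSO and 100% = empty-vector control cells with DMSO; inhibition shows as a rise in luminescence from relieved DAX1 repression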
Target sequence (P51843 207-470 limits assumed): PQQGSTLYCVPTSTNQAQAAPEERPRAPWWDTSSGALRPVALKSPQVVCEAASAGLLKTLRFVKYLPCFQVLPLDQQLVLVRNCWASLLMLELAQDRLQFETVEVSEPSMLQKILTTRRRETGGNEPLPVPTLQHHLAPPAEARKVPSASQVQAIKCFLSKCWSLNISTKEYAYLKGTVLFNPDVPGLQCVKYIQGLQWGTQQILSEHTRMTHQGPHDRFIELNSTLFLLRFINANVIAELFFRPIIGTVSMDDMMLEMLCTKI
DAX1 inh-2 – inhibitors of DAX1 repression of SF-1 activated StAR promoter | HEK293T StAR-luciferase reporter, SF-1/DAX-1 repression relief | inhibition, % at 6.8 µM | hit rate 1.1% among 370,000 | AID 652010;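 active means inhibition above the mean over all tested compounds plus 3 SD, cut at about 3.6% in these data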;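 further: 0% = DAX-1 cells with DMSO and 100% = cells lacking DAX-1 with DMSO; higher inhibition means more luminescence from relief of DAX-1 repression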
hgDAF-12 ag – hgDAF-12 agonism, primary luciferase screen; AID 687014; HEK293 GAL4-hgDAF12 UAS-luciferase reporter, agonist luminescence; normalized to butyrate control; hit rate 1.8% among 370,000; activation, % at 6.8 µM;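 active means activation above a cutoff set at the mean of all screened compounds plus 3 SD, cut at about 10% in these data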;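 further: 0% = DMSO wells and 100% = sodium butyrate wells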
DAX1 inh confirm – confirmation of human DAX1 (NR0B1) inhibitors | shares compounds with DAX1 inh-2 | HEK293T StAR-promoter luciferase reporter, SF-1/DAX-1 repression | inhibition, % at 6.8 µM | hit rate 87% among 2,400 | AID 652134;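 active means inhibition above the average of every tested compound plus 3 SD, cut at about 3.8% in these data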;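 further: 0% = DAX-1 cells with DMSO and 100% = no DAX-1 control cells with DMSO; active compounds raise luminescence by relieving repression of the StAR reporter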
Target sequence (P51843 whole entry, looked up): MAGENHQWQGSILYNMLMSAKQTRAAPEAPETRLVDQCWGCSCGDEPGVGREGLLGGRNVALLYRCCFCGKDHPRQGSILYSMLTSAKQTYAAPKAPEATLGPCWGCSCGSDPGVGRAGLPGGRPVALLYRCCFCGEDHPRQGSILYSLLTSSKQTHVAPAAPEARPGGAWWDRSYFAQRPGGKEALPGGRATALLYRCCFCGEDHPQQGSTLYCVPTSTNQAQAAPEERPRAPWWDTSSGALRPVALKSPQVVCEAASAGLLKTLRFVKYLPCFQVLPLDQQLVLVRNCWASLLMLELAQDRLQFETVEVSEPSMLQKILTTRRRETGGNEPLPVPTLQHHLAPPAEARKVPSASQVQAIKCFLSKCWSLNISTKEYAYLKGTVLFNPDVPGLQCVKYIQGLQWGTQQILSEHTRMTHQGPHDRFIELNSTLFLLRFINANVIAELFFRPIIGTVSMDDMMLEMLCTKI
SF1 AF2mut Luc – nonselective inhibitor or artifact in SF-1 mutant DAX1 counter-screen; shares compounds with DAX1 inh-2; AID 652136; HEK293 StAR-luciferase, SF-1 AF2 mutant, luminescence; inhibition, % at 6.8 µM; hit rate 78% among 2,400;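 active means inhibition above the mean of all tested compounds plus 3 SD, cut at about 3% in these data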;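 further: 0% = DAX-1 transfected cells with DMSO and 100% = cells without DAX-1 with DMSO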
* = called active by the depositor; . = no result given.

SMILES | hcDAF12 agonist | ssDAF-12 act | DAX1 inh-1 | DAX1 inh-2 | hgDAF-12 ag | DAX1 inh confirm | SF1 AF2mut Luc
CC(=O)c1c(C)[nH]c(C(=O)OCc2nc3ccsc3c(=O)[nH]2)c1C | 1 | 0 | 2 | 7.1* | 12* | 4.7* | 3.2*
CC(C)Oc1ccc(C(=O)Nc2nnc(SCC(=O)N3CCOCC3)s2)cc1 | 5 | 0 | -2 | 5.2* | 11* | 8.7* | 2
CC1(C)NC(=O)N(CCC(=O)Nc2cc(C(F)(F)F)ccc2Cl)C1=O | -1 | -1 | 0 | -1 | -2 | . | .
O=C(N[C@@H]1CC[C@@H](CCn2cc(-c3ccccc3)nn2)O[C@@H]1CO)c1cnccn1 | 0 | -1 | . | 1 | 0 | . | .
Nc1nc2c(C(=O)N3CCCC3)nnn2c2ccccc12 | 3 | -1 | . | 4.7* | 11* | 9.2* | 4.8*
O=C(Nc1cccc(Cc2ccccc2)c1)Nc1cccc2[nH]c([C@@H]3O[C@H](CO)[C@@H](O)[C@H](O)[C@H]3O)nc12 | -2 | -2 | . | 1 | -4 | . | .
CC1=NN(C(N)=S)C(=O)C1N=Nc1ccc(O)cc1 (stereo not drawn) | -1 | -2 | 2 | 0 | -2 | . | .
COc1ccccc1NS(=O)(=O)c1cc(NC(=O)c2ccc(NC(C)=O)cc2)ccc1N1CCOCC1 | -1 | -1 | 2 | 7.0* | -4 | 10* | 0
O=C(NCCc1c[nH]c2ccccc12)OCc1cn(Cc2cccc(F)c2)nn1 | 0 | -1 | . | 0 | -2 | . | .
O=C(N/N=C/c1ccoc1)c1ccccc1F | 2 | 0 | 1 | 5.3* | 4 | 3.7* | 3.3*
CN(CCOC(=O)CSc1ccccc1)C1CN(Cc2cn(Cc3ccccc3F)nn2)S(=O)(=O)C1 (stereo not drawn) | 2 | -1 | . | 0 | 1 | . | .
Cc1cc(C)c(C#N)c(SCc2ccc(F)cc2)n1 | 0 | -1 | 0 | 0 | -4 | . | .
O=C(Nc1cccc(C(=O)O)c1)Nc1ccc2c(c1)OCO2 | 4 | -1 | -5 | 6.8* | 4 | 6.3* | 5.5*
Cc1nc2ccc(NC(=O)CS(=O)(=O)c3ccccc3)cc2s1 | 1 | 0 | 1 | 6.0* | 7 | 5.6* | 3.0*
CN[C@H]1CCc2cc(OC)c(OC)c(OC)c2-c2ccc(OC)c(=O)cc21 | 0 | 0 | 0 | 6.8* | -3 | 19* | -8
Cc1ccc2nc(-c3ccc(Cl)cc3)c(CC3CCCCC3)n2c1 | 7.4* | 1 | . | 6.2* | 23* | 5.3* | 4.9*
Cc1cc(F)ccc1-c1cc(C(=O)Nc2ccc(F)cc2)[nH]n1 | 2 | 0 | . | 9.6* | 12* | 11* | 5.6*
O=C(Nc1nc2ccc(F)cc2s1)C1=COCCO1 | 5 | 0 | -3 | 7.5* | 3 | 7.6* | 3.1*
Cc1ccc2cc3cc(C(=O)NC4CCCCC4)oc3nc2c1 | -1 | -1 | 0 | 5.5* | 1 | 1 | 0
CC1(C(=O)NS(=O)(=O)c2ccccc2C(F)(F)F)CCN1C(=O)c1cccc(F)c1 (stereo not drawn) | -2 | -1 | . | 0 | 2 | . | .
CCC(=O)NC(=S)NNC(=O)c1ccc(O)cc1 | -1 | -1 | 0 | -1 | 1 | . | .
CCOc1ccc(-n2c(SCC(=O)c3ccccc3Cl)nnc2-c2ccncc2)cc1 | 0 | -1 | . | -1 | 1 | . | .
CCc1ccc(CNc2ccc3c(c2)ncn3C)cc1 | 5 | 0 | 1 | 4.6* | 7 | 7.9* | 6.9*
Cc1ccc(NC(=O)C2(S(=O)(=O)c3ccc(Cl)cc3)CC2)cc1 | -3 | -1 | 2 | 0 | -4 | . | .
c1ccc2cc(OCc3nc4ccccc4[nH]3)ccc2c1 | 4 | 0 | 3 | 4.8* | 11* | 15* | 7.6*
SMILES | hcDAF12 agonist | ssDAF-12 act | DAX1 inh-1 | DAX1 inh-2 | hgDAF-12 ag | DAX1 inh confirm | SF1 AF2mut Luc
Cc1ccc(NC(=S)NCc2cccnc2)cc1 | 1 | -1 | -1 | 0 | 0 | . | .
O[C@@H](CNC[C@H](O)c1ccccc1)c1ccccc1 | 0 | -1 | -1 | 0 | 0 | . | .
O=C(Nc1cccc(-c2cnc3ccccc3n2)c1)c1ccccc1 | 0 | -1 | 0 | 0 | 2 | . | .
Cc1ccc(NC(=S)NC(=O)C2CCCC2)cc1C | 3 | 0 | 1 | 4.6* | 11* | 5.3* | 4.8*
Cc1nn(-c2ccccc2)c(Cl)c1/C=N/NC(=O)c1ccn[nH]1 | 5.8* | 0 | 0 | 14* | 13* | 8.8* | 5.8*
COc1ccc(-n2c(Cc3cccn3C)nnc2SCC(=O)N2CCOCC2)cc1 | -1 | -2 | 0 | 0 | 0 | . | .
CC[C@@H](CCCCCC#N)CCC(=O)N(c1ccccc1)c1ccccc1 | -4 | -2 | . | -2 | -6 | . | .
O=C(NN=Cc1ccccc1Cl)c1ccccc1 | 2 | 0 | 4 | 5.2* | 12* | 14* | 6.9*
CCN1CCc2c(sc(NC(=O)c3ccc(S(=O)(=O)N4CC(C)OC(C)C4)cc3)c2C(N)=O)C1 (stereo not drawn) | -1 | -1 | -1 | 4.8* | 2 | 2 | 3.7*
COc1ccc(Cl)cc1C(=O)NNC(=O)COC(=O)c1cccs1 | 0 | -1 | 0 | 6.4* | 0 | 0 | 0
CCCCCCCCNS(=O)(=O)CC1NCc2cc(F)ccc21 (stereo not drawn) | 1 | -1 | . | 1 | 3 | . | .
COc1c(C)cc(C(=O)C2CCCN(C(=O)c3cc(C4CC4)[nH]n3)C2)cc1C (stereo not drawn) | 0 | -1 | 0 | -2 | 1 | . | .
C=CCN1C(=O)[C@@H](CC(=O)NCc2cccc(C(F)(F)F)c2)[C@]2(C(=O)OC)CCCCC=C12 | -3 | -1 | . | 0 | 0 | . | .
O=c1oc(Nc2ccccc2Cl)nc2ccccc12 | 2 | 0 | 2 | 4.8* | 11* | 10* | 3.8*
O=C(Cc1ccccc1)Nc1nc2ccccc2[nH]1 | -1 | -1 | -2 | 1 | 5 | . | .
CN(CC(=O)N1CCN(c2ccccn2)CC1)S(=O)(=O)c1ccccc1 | -1 | -1 | 2 | 0 | 1 | . | .
O=C(N/N=C\c1ccoc1)c1ccco1 | 4 | -1 | 2 | 6.6* | 8 | 2 | 2
O=C(Nc1ccc(Cl)cc1)Nc1ccc2c(c1)OCO2 | 5.7* | 0 | 1 | 6.4* | 12* | 8.7* | 6.6*
CCOC(=O)c1ccc(NC(=O)Nc2ccc3c(c2)OCCO3)cc1 | -3 | -1 | -1 | -2 | -2 | . | .
Cc1cccc(-n2ncc3c(Nc4ccc(F)cc4)ncnc32)c1 | -2 | -1 | 1 | 2 | 5 | . | .
COCC#Cc1ccc(CC[C@H]2O[C@H]3CC[C@H](CO)O[C@H]3C[C@H]2n2cc(C(C)(C)O)nn2)cc1 | -2 | -2 | . | 0 | 1 | . | .
C/C(=N/NC(=O)c1ccoc1C)c1cccs1 | 5 | 0 | . | 7.8* | 9 | 12* | 7.3*
O=C(CNC(=O)c1cn2ccccc2n1)Nc1ccc(F)c(F)c1 | 2 | 0 | 3 | 6.2* | 9 | 8.5* | 5.7*

Screening data from PubChem BioAssay.
